Hits are enriched below; roughly 2% of the tested compounds scored in any of these assays.
Mot1-301 SUMO = yeast Mot1-301 growth rescue at high temperature, primary screen, SUMOylation pathway inhibitor project, S. cerevisiae, ATP luminescence, 38.5C; growth rescue, % at 18.8 µM; S. cerevisiae Mot1-301 growth rescue; percent above DMSO median, 100 means doubled; 320,000 compounds, 1% hits; AID 2716, 2010;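 active = every valid replicate shows activation above 250% relative to neutral control wells; inactive = the rest, any valid replicate at or below 250%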
MsrA inh = bovine MsrA enzyme inhibitors, primary screen, biochemical, absorbance, HTS; purified bovine MsrA, absorbance read-out; inhibition, % at 15.5 µM; 360,000 compounds, 0.75% hits; AID 651718, 2012; in the data active = inhibition above about 4.5%
MsrA act = bovine MsrA enzyme activators, primary screen, biochemical, absorbance, HTS; Methionine sulfoxide reductase A (Bos taurus); purified bovine MsrA, absorbance read-out; activation, % at 10.6 µM; 360,000 compounds, 0.3% hits; AID 602163, 2012; in the data active = activation above about 7.5%
PKA-R2B act = activators of PKA-R2B holoenzyme, primary screen, biochemical, fluorescence polarization, Cy5-IP20, human; PKA-R2B holoenzyme dissociation; R2B truncated from residue 108, S112A mutant; 0% DMSO only, 100% 113 µM cGMP; activation, % at 11.4 µM; AID 504700, 2011; cAMP-dependent protein kinase catalytic subunit beta (Homo sapiens) + cAMP-dependent …; 340,000 compounds, 0.079% hits;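 active = activation above a cutoff set at the mean over all compounds plus 3 SD, cut at about 18% in these data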;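 also: higher means more holoenzyme dissociation and a rise in polarization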
Target sequence (P31323 whole entry, looked up, other chains not shown, the tested form may be a part): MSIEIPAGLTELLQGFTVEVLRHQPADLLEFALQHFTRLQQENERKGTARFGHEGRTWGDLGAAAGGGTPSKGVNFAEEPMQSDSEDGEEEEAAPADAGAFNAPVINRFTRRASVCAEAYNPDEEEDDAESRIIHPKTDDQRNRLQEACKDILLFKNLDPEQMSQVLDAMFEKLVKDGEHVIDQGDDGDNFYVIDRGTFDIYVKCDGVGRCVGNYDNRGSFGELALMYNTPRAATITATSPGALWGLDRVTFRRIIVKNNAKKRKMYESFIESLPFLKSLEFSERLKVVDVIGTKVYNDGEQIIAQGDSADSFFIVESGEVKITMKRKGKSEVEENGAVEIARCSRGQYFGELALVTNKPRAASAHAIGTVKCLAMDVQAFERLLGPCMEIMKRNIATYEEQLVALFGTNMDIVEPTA
PKA-R1A activ = activators of PKA-R1A holoenzyme, primary screen, biochemical, fluorescence polarization, Cy5-IP20, bovine R1A, mouse PKAc; cAMP-dependent protein kinase type I-alpha regulatory subunit (Bos taurus) + …; PKA-R1A dissociation; scaled: DMSO 0%, 113 µM cGMP 100%; activation, % at 11.4 µM; 340,000 compounds, 0.083% hits;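 active = percent activation above the mean of all tested compounds plus 3 SD, cut at about 19% in these data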;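 also: higher means more PKAc released from R1A so a rise in polarization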
R2B FP artifact = fluorescence polarization artefacts, biochemical, artefact control for PKA-R2B activator project; shares compounds with PKA-R2B act; FP artifact counterscreen; activation, % at 11.4 µM; 270 compounds, 6% hits; in the data active = activation above about 20%;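 also: Cy5 labelled IP20 peptide probe with compound but no PKA protein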
PKA-R2B confirm = activators of PKA-R2B holoenzyme, confirmation, biochemical, fluorescence polarization, human | shares compounds with PKA-R2B act | activation, % at 11.4 µM | PKA-R2B complex, activation | 270 compounds, 9% hits | AID 504797, 2011; in the data active = activation above about 19%
Target sequence (P31323 whole entry, looked up): as the sequence (P31323 whole entry, looked up, other chains not shown, the tested form may be a part) above
Of the large screens only hits and unclear results are named; the others gave an inactive call (follow-up assays come after a bar, where shown).

C=CCN(CCNP(=O)(OCC)OCC)CP(=O)(OCC)OCC	PKA-R2B act 20.4 | R2B FP artifact inactive | PKA-R2B confirm inactive
CCCn1cnc2c(Sc3c([N+](=O)[O-])ncn3C)nc(N)nc21	none (no result: Mot1-301 SUMO)
O=C(NCc1ccccc1)[C@@H]1CCCN1C(=O)[C@H]1CCCN1C(=O)c1cccs1	none (no result: Mot1-301 SUMO, MsrA act, PKA-R2B act, PKA-R1A activ)
O=C1Nc2ccccc2/C1=C/c1cnc(-c2ccccc2)[nH]1	PKA-R2B act 18.7 | R2B FP artifact inactive | PKA-R2B confirm inactive
CC(=O)N(c1ccc(Cl)cc1)c1nc(C)cc(C)c1C#N	PKA-R2B act 20.1 | R2B FP artifact inactive | PKA-R2B confirm inactive
COc1ccc(N=C2SC(CC(=O)Nc3ccccc3)C(=O)N2Cc2ccccn2)cc1 (stereo not given)	none
Cn1c(/C(C#N)=C(\O)c2ccc(S(=O)(=O)N3CCCCC3)cc2)nc2ccccc21	PKA-R2B act 18.6 | R2B FP artifact inactive | PKA-R2B confirm inactive
COc1ccc2c(c1)C(NC(=O)C(F)(F)F)CC21CCCCC1 (stereo not given)	none (no result: Mot1-301 SUMO, MsrA act, PKA-R2B act, PKA-R1A activ)
COc1cc(Nc2cc(C)n(-c3cc(OC)cc(OC)c3)c(=O)c2)cc(OC)c1	none (no result: Mot1-301 SUMO, MsrA act, PKA-R2B act, PKA-R1A activ)
COc1cccc(CN2CCNC(=O)C2CC(=O)NCc2cn3ccc(C)cc3n2)c1OC (stereo not given)	none
Cc1ccc(S(=O)(=O)NNC(=O)C2CC=CCC2C(=O)O)cc1 (stereo not given)	PKA-R2B act 21.0 | R2B FP artifact inactive | PKA-R2B confirm inactive
Cn1c(-c2ccncc2)nc2ccccc21	none
Cc1ccc(C(=O)Nc2ccccc2C(=O)N2CCOCC2)cc1[N+](=O)[O-]	PKA-R2B act 19.6 | R2B FP artifact inactive | PKA-R2B confirm inactive
CCN1CCCC1CN(Cc1cc2cc(C)ccc2[nH]c1=O)C(=O)Nc1ccccc1OC (stereo not given)	PKA-R2B act 19.3 | R2B FP artifact inactive | PKA-R2B confirm inactive
Cc1ccccc1NS(=O)(=O)c1cc(S(C)(=O)=O)ccc1C	PKA-R2B act 18.7 | R2B FP artifact inactive | PKA-R2B confirm inactive
CN(c1ccc(NC(=O)Cc2c[nH]c3ccccc23)cc1)c1ccccn1	none (no result: Mot1-301 SUMO, MsrA act, PKA-R2B act, PKA-R1A activ)
CCOc1ccc(N(C)S(=O)(=O)c2c[nH]c(C(=O)OC)c2)cc1	PKA-R2B act 19.7 | R2B FP artifact inactive | PKA-R2B confirm inactive
O=[N+]([O-])c1ccc2nc(-c3ccncc3)[nH]c2c1	none
CCN(CC)CCNC(=O)c1ccc(NC2=NC3CS(=O)(=O)CC3S2)cc1 (stereo not given)	PKA-R2B act 18.6 | R2B FP artifact inactive | PKA-R2B confirm inactive
C=CCN1C(=O)/C(=C\c2cccc(OC(=O)c3ccco3)c2)SC1=S	none
Cc1ccc(S(=O)(=O)Oc2ccc(/C=C3/C(=N)N4C(=NC3=O)SN=C4S(C)(=O)=O)cc2)cc1	none
Cc1nn(Cc2cccc(F)c2)c(C)c1NC(=O)c1c([N+](=O)[O-])c(C)nn1C	none
Cn1cnc([N+](=O)[O-])c1Sc1nc(N)nc2c1ncn2Cc1ccccc1	none (no result: Mot1-301 SUMO)
CCONc1ncnc2nonc12	none
Cc1nc(C)c(C(=O)N(c2ccc(F)cc2)C(C(=O)NCC2CCCO2)c2ccccc2)s1 (stereo not given)	PKA-R2B act 20.1 | R2B FP artifact inactive | PKA-R2B confirm inactive
COc1ccc(C(=O)N2CCC(C)(C(=O)O)C2)cc1OC (stereo not given)	none (no result: Mot1-301 SUMO, PKA-R2B act, PKA-R1A activ)
Oc1ccccc1OCC(O)c1ccccc1 (stereo not given)	PKA-R2B act 18.5 | R2B FP artifact inactive | PKA-R2B confirm inactive
O=[N+]([O-])c1cccc(N=NN(CCO)c2cccc([N+](=O)[O-])c2)c1	none
COC(=O)c1cc2c(c3c4cc(F)ccc4n(S(=O)(=O)c4ccc(C)cc4)c13)C(=O)N(C)C2	none (no result: Mot1-301 SUMO, MsrA act, PKA-R2B act, PKA-R1A activ)
CS(=O)(=O)c1ccc2nc(NC(=O)c3ccc(NS(=O)(=O)c4ccc(F)c(F)c4)cc3)sc2c1	none
CCC(=O)N(Cc1cc2cc(OC)ccc2[nH]c1=O)c1ccc(C)cc1C	PKA-R2B act 20.8 | R2B FP artifact inactive | PKA-R2B confirm inactive
COC(=O)c1cc2c(c3c4cc(C)ccc4n(S(=O)(=O)c4ccc(OC)cc4)c13)C(=O)N(Cc1ccccc1OC)C2	none (no result: Mot1-301 SUMO, MsrA act, PKA-R2B act, PKA-R1A activ)
COc1ccc(Cl)cc1S(=O)(=O)NCCCn1ccnc1	none
N#Cc1cc([N+](=O)[O-])ccc1NC(=O)COC(=O)C1CCC(=O)N1 (stereo not given)	PKA-R2B act 19.8 | R2B FP artifact inactive | PKA-R2B confirm inactive
O=C(NC1CC1)c1ccc(F)cc1Cl	PKA-R2B act 22.8 | R2B FP artifact inactive | PKA-R2B confirm inactive
CN(C)/C=C1\N=C(c2ccc(Cl)cc2Cl)OC1=O	none
COc1ccc(NC(=O)Nc2ccc3c(c2)C(=O)N([C@H](C)CO)C[C@H](C)[C@@H](CN(C)C(=O)Nc2ccc(C(F)(F)F)cc2)O3)cc1	PKA-R2B act 18.9 | R2B FP artifact inactive | PKA-R2B confirm inactive
Fc1ccccc1CSc1nnc2ccc(-c3ccncc3)nn12	PKA-R2B act 19.1 | R2B FP artifact inactive | PKA-R2B confirm inactive
CNC[C@@H]1OCc2ccccc2-c2c(n(C)c3ccccc23)C(=O)N([C@@H](C)CO)C[C@@H]1C	none (no result: Mot1-301 SUMO, MsrA act, PKA-R2B act, PKA-R1A activ)
CCn1c(SCC(=O)NCCc2ccc(Cl)cc2)nnc1-c1cccs1	PKA-R2B act 18.9 | R2B FP artifact inactive | PKA-R2B confirm inactive
CCOC(=O)/C(=N\Nc1ccc(Br)cc1)N1CCN(c2ccccc2OC)CC1	PKA-R2B act 21.0 (no result: Mot1-301 SUMO) | R2B FP artifact inactive | PKA-R2B confirm inactive
CCC[C@@H]1Cc2ccccc2N1C(C)=O	PKA-R2B act 19.6 | R2B FP artifact inactive | PKA-R2B confirm inactive
Cc1cc(C)c2c(n1)nn1c(NCCN3CCOCC3)cc(C)nc21	PKA-R2B act 18.4 | R2B FP artifact inactive | PKA-R2B confirm inactive
OC(CN1CCOCC1)C12CC3CC(CC(C3)C1)C2 (stereo not given)	none
Cc1ccc(C(=O)N2CCN(c3ccc(C(F)(F)F)cn3)CC2)cc1	PKA-R2B act 19.9 | R2B FP artifact inactive | PKA-R2B confirm inactive

From PubChem
